# Measurements from PubChem BioAssay (NCATS).
# “And” between values parts separate entries of the source, which are not always exact repeats. Identical values can stand only once. Unmarked numbers belong to inactive results. Inconclusive results are not listed. Entries that show only a call come without a potency. The source made the active and inactive calls. Unless noted, calls follow the shape of the dose curve; as a rule, active = well fitted curve in the direction sought with a large enough effect; inconclusive = small, poorly fitted or top-dose-only effect, or another doubt; inactive = no such curve, though single readings can be large; an effect the other way counts as inactive or inconclusive.
# Columns and labels:
# [1] = Cell Viability - Jurkat (AID 426;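 active = dose-dependent loss of cell ATP signal giving a full or clear fitted curve, ranked by lower potency value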;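 also: potency is read from the fitted curve at half-maximal effect; cells exposed to compound for 40 hours at 37 °C before ATP read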); conditions: qHTS
# In short: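 Seed 5000 Jurkat E6-1 cells/well; add compound; incubate 40 hr at 37 °C; add CellTiter-Glo; wait 20 min at room temperature; read luminescence. Fit concentration-response with Hill equation for AC50.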
# [2] = Cell Viability - Hek293 (AID 427;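 active = compounds whose dose-response curve shows a full or clear partial loss of cell viability, called from curve shape rather than a numeric limit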;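 also: potency is read from the fitted curve at half-maximal effect; cells exposed to compound for 40 hours at 37 °C before reading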); conditions: qHTS
# In short: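 Luminescent ATP read-out (CellTiter-Glo, 20 min RT) after 40 hr compound exposure at 37 °C in complete medium. Signal normalized to DMSO (basal) and 100 uM tamoxifen (100% inhibition); concentration-response fitted with the standard Hill equation to give AC50.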
# [3] = Cellular Toxicity (caspase-3) Jurkat (AID 655); conditions: Jurkat caspase-3 activation, luminescence; caspase-3 activation: at 92.2 µM (top of the series), DMSO = 0%, tamoxifen = 100%;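 also: cells exposed to compound for 16 h at 37 °C before reading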
# In short: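 Luminescent Caspase-Glo 3/7 read-out (20 min, room temperature) after 16 h compound treatment at 37 C of 5000 Jurkat cells per well. AC50 derived by Hill-equation fitting, scaled between DMSO basal and 100 uM tamoxifen stimulation.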
# [4] = Cellular Toxicity (caspase-3) BJ (AID 658); conditions: BJ fibroblasts, luminescence; Potency: caspase-3 activation; series mostly up to 91.7 µM
# In short: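 Luminescent aminoluciferin-substrate cleavage reports caspase 3/7 activity in normal human BJ fibroblasts after 16 hr compound exposure at 37 °C. Normalized to DMSO (basal) and 10 uM staurosporine (100%); AC50 from Hill fit of concentration-response.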
# [5] = Cellular Toxicity (caspase-3) Hek293 (AID 664); conditions: HEK293 caspase-3 activation, DMSO = 0%, 100 µM tamoxifen = 100%; at 92.2 µM (top of the series);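 also: cells exposed to compound for 16 h at 37 °C before readout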
# In short: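 Activation of caspase-3/7 is measured as increased luminescence from cleaved peptide-aminoluciferin substrate in HEK293 cells treated 16 hours at 37 °C. AC50 values come from Hill-equation fits of concentration-response data.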
# [6] = target: Cytochrome P450 3A4 (Homo sapiens) (UniProt P08684); test: qHTS Assay for Inhibitors and Substrates of Cytochrome P450 3A4 (AID 884); conditions: recombinant CYP3A4, Luciferin-PPXE luminescence; series mostly up to 57.1 µM; also: nearly all actives have a fitted effect of over 50% in size; also: potency is read from the fitted curve at half-maximal effect
# Chain of Cytochrome P450 3A4 (Homo sapiens) (P08684 whole entry, looked up): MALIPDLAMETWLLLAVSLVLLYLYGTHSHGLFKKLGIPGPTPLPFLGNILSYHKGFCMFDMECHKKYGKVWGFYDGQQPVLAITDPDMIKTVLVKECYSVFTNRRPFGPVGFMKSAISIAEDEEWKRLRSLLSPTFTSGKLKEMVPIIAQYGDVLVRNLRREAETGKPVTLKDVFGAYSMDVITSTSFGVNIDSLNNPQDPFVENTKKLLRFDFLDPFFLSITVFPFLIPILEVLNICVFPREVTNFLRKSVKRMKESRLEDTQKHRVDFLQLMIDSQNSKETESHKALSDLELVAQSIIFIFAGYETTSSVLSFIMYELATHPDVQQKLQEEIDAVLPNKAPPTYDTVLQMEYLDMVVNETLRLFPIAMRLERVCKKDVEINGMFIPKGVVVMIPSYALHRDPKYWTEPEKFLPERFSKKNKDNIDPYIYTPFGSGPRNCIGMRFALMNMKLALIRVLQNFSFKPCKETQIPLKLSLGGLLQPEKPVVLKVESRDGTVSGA
# In short: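 20 nM human CYP3A4 with 25 uM Luciferin-PPXE (at KM) in 200 mM KPO4, preincubated 10 min with compound; NADPH regeneration started a 60 min RT reaction. Luciferin detected by luminescence, normalized to 57 uM ketoconazole as full inhibition.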
# [7] = target: Estrogen receptor (Homo sapiens) (UniProt P03372); test: qHTS assay for small molecule antagonists of estrogen receptor alpha signaling (AID 588513; active = well fitted curve in the direction sought with a large enough effect in the signal ratio, with a control signal flat, not every such curve was filed as active; the % refers to the signal ratio); conditions: ER-alpha-UAS-bla HEK293, beta-lactamase ratio, antagonist mode; series mostly up to 76.9 µM
# Chain of Estrogen receptor (Homo sapiens) (P03372 whole entry, looked up): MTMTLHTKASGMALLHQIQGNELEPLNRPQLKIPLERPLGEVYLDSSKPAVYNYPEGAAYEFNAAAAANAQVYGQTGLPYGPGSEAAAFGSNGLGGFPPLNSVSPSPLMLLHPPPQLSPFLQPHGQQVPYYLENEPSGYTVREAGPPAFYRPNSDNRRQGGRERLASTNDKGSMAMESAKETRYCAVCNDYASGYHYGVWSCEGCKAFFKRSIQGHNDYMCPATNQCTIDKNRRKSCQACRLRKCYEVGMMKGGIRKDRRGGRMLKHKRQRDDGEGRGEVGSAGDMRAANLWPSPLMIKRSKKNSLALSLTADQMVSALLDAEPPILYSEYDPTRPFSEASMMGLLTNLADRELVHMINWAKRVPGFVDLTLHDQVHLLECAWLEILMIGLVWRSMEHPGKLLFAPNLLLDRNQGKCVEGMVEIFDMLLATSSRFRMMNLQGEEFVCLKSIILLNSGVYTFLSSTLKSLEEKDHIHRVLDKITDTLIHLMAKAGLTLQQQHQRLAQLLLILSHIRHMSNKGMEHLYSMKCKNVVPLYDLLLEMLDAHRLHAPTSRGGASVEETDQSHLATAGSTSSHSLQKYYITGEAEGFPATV
# In short: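 Antagonist mode: inhibition of 0.5 nM 17-beta-estradiol-driven beta-lactamase reporter in HEK 293 ER-alpha-UAS-bla cells, 18 h at 37C, CCF4 readout after 2 h at RT. Normalised to estradiol and DMSO; titration fitted to Hill.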
# [8] = target: Voltage-gated inwardly rectifying potassium channel KCNH2 (Homo sapiens) (UniProt Q12809); test: qHTS Assay for Small Molecule Inhibitors of the Human hERG Channel Activity (AID 588834); conditions: U2OS BacMam hERG, FluxOR thallium flux fluorescence; series mostly up to 92.2 µM;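 also: lower thallium flux fluorescence means stronger hERG block; nearly all actives have a fitted effect of over 50% in size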; also: potency is read from the fitted curve at half-maximal effect
# Chain of Voltage-gated inwardly rectifying potassium channel KCNH2 (Homo sapiens) (Q12809 whole entry, looked up): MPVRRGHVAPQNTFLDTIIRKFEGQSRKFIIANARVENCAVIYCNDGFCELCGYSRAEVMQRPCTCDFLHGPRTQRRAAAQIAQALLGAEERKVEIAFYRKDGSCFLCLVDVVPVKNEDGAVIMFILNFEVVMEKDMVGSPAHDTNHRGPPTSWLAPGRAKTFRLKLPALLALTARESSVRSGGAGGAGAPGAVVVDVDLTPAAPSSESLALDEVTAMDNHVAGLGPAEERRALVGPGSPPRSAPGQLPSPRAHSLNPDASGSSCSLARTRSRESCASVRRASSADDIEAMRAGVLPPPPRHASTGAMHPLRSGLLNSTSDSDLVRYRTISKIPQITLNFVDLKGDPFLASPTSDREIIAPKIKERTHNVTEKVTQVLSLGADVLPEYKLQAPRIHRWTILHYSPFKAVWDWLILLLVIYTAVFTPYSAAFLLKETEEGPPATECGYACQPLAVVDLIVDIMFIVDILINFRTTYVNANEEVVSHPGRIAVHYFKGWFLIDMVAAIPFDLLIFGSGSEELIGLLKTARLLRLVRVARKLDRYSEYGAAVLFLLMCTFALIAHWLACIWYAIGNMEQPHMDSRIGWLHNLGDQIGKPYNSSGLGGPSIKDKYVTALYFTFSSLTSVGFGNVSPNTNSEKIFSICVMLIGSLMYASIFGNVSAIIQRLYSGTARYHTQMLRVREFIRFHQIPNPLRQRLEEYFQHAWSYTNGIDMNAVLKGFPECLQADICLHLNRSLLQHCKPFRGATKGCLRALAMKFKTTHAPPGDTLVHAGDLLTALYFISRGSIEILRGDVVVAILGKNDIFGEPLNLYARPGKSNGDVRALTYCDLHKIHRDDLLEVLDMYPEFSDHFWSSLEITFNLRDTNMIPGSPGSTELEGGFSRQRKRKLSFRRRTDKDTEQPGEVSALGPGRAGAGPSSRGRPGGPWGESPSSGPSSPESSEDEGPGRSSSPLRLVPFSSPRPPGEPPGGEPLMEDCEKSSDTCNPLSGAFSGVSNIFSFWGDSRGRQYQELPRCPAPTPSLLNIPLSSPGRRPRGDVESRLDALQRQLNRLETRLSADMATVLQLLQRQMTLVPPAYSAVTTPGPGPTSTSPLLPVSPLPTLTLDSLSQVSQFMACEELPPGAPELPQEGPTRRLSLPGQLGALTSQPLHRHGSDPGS
# In short: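 Kinetic FDSS fluorescence; U2OS + hERG BacMam (~100 virus particles/cell); FluxOR Tl+ flux; ~10 min cpd; AC50 (Hill).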
# [9] = qHTS assay for small molecule activators of the p53 signaling pathway (AID 651743; active = well fitted activation curve with a large enough effect in the signal ratio, not every such curve was filed as active; the % refers to the signal ratio); conditions: HCT-116 p53RE-bla, beta-lactamase FRET ratio, 16 h; activation: stronger effect = higher value
# In short: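 p53RE-bla HCT-116 cells with a stably integrated beta-lactamase reporter under p53 response elements were plated, rested 5 hours at 37 C/5% CO2, then exposed to compounds in DMSO for 16 hours at 37 C. LiveBLAzer B/G FRET substrate was read after 2 hours at room temperature.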
# [10] = qHTS assay for small molecule activators of the nuclear factor-kappa B (NF-kB) signaling pathway (AID 651749; active = well fitted activation curve with a large enough effect in the signal ratio; the % refers to the signal ratio); conditions: NF-kB-bla ME-180 cells, beta-lactamase FRET ratio, 16 h; stronger effect = higher value
# In short: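 ME-180 cells stably carrying a beta-lactamase reporter under an NF-kB response element were exposed to compound or DMSO vehicle for 16 hr at 37C, 5% CO2. Pathway activation was read by FRET, since reporter expression disrupts FRET.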
# [11] = target: Tumor necrosis factor (Homo sapiens) (UniProt P01375); test: qHTS assay to identify small molecules that stimulate Tumor Necrosis Factor-alpha (TNF-alpha) secretion (AID 651757; active = well fitted curve in the direction sought with a large enough effect in the signal ratio; the % refers to the signal ratio; also: potency is read from the fitted curve at half-maximal effect); conditions: Human cells, HTRF 665/615 ratio; series mostly up to 92.2 µM
# Chain of Tumor necrosis factor (Homo sapiens) (P01375 whole entry, looked up): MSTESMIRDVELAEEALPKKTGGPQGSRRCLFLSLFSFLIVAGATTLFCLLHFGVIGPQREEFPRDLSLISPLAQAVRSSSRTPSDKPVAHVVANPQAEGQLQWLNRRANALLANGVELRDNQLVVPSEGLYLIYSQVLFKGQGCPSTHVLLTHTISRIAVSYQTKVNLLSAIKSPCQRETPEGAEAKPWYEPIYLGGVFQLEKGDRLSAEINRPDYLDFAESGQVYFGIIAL
# In short: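 Secreted TNF-alpha from compound-treated THP-1 cells (17 hrs, 37 C) was quantified with a homogeneous time-resolved fluorescence antibody assay.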
# [12] = target: Nuclear receptor ROR-gamma (Homo sapiens) (UniProt P51449); test: qHTS assay for small molecule antagonists of the retinoid-related orphan receptor gamma (ROR-gamma) signaling pathway (AID 651802); conditions: ROR-gamma antagonist cell reporter assay; series mostly up to 92.2 µM; also: nearly all actives have a fitted effect of over 60% in size; also: potency is read from the fitted curve at half-maximal effect
# Chain of Nuclear receptor ROR-gamma (Homo sapiens) (P51449 whole entry, looked up): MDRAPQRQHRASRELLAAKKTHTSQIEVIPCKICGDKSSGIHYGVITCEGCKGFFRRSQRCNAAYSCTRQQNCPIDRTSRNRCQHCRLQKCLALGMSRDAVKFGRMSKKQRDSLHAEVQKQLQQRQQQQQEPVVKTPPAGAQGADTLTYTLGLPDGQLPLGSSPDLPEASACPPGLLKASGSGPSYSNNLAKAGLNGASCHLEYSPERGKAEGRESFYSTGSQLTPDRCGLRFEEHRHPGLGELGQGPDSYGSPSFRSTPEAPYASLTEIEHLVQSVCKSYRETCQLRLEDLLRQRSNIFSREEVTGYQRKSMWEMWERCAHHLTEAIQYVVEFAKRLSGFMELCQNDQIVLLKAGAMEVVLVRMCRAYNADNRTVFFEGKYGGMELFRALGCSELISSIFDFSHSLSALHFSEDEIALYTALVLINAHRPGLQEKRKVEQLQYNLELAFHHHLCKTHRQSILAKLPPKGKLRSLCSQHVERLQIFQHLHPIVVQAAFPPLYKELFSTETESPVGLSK
# In short: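 Antagonism is scored as a fall in luminescence from a RORE-luciferase reporter in CHO cells expressing ROR under a TET-inducible promoter, measured 16hr after doxycycline induction in the presence of compound.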
# [13] = qHTS assay for small molecule antagonists of the retinoid-related orphan receptor gamma (ROR-gamma) signaling pathway - cell viability counter screen (AID 720652; active = well fitted curve in the direction sought with a large enough effect in the repeat runs; an effect the other way counts as inactive or inconclusive;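 also: CHO reporter cells with doxycycline-induced ROR-gamma expression; compound exposure lasted 16 hr before ATP read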); conditions: RORgamma reporter cell line viability counter screen; series mostly up to 92.2 µM
# In short: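 Cytotoxicity is quantified via intracellular ATP (CellTiter-Glo luminescence) in doxycycline-induced CHO ROR response element-luciferase reporter cells treated with compound for 16 hr at 37 C, 5% CO2.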
# [14] = qHTS assay for small molecule activators of the human pregnane X receptor (PXR) signaling pathway (AID 720659; call rule not given here); conditions: DPX-2 HepG2 CYP3A4-luciferase, 24 h; series mostly up to 92.3 µM
# [15] = Cell Viability - LYMP1-002 - Assay at 16 hr (AID 948); conditions: LYMP1-002 lymphoblastoid cell viability; series mostly up to 92.2 µM
# In short: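 ATP luminescence (CellTiter-Glo) was measured after 16 hr compound exposure at 37 C of 2500 lymphoblastoid LYMP1-002 cells per well. Concentration-response curves were fitted with the Hill equation to give AC50.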
# [16] = Cell Viability - LYMP2-003 (AID 965); conditions: LYMP2-003 lymphoblastoid cell viability; series mostly up to 92.2 µM;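 also: cells exposed to compounds for 24 h before reading; nearly all actives have a fitted effect of over 50% in size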
# In short: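 CellTiter-Glo luminescence quantified ATP loss after 24 h compound treatment of LYMP2-003 lymphoblastoid cells at 37 C. Titration series were fitted with the standard Hill equation to give AC50.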
# [17] = Cell Viability - LYMP1-002 - Assay at 24 hr (AID 993); conditions: LYMP1-002 lymphoblastoid cells viability; series mostly up to 92.2 µM
# In short: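 qHTS, LYMP1-002 lymphoblastoid, 24 h cpd, 37 C, CellTiter-Glo ATP luminescence; AC50 via Hill eq.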
# [18] = target: Peroxisome proliferator-activated receptor gamma (Homo sapiens) (UniProt P37231); test: qHTS assay for small molecule agonists of peroxisome proliferator-activated receptor gamma signaling (AID 588536; active = well fitted curve in the direction sought with a large enough effect in the signal ratio, with a control signal flat, not every such curve was filed as active; the % refers to the signal ratio); conditions: HEK293 PPARg-UAS-bla, beta-lactamase ratio, 16 h, percent of rosiglitazone response, DMSO as zero; series mostly up to 76.7 µM
# Chain of Peroxisome proliferator-activated receptor gamma (Homo sapiens) (P37231 whole entry, looked up): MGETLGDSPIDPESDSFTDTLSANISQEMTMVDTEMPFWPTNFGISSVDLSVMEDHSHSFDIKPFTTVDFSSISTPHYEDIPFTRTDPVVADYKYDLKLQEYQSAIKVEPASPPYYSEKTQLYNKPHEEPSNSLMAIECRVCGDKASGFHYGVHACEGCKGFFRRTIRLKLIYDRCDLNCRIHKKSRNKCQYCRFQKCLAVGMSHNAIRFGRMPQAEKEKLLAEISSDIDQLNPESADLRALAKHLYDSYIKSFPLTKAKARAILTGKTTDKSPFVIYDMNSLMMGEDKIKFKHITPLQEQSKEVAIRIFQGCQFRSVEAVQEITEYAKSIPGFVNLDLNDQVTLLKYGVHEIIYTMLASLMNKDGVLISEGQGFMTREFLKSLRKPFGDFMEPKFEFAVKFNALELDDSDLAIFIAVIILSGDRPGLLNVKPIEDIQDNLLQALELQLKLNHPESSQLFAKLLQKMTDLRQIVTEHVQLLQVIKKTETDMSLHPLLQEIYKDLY
# In short: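 PPAR-gamma-UAS-bla HEK293 cells in medium with 1% charcoal/dextran-treated FBS were exposed to compounds for 16 h at 37 C. Beta-lactamase activity was read with CCF4 substrate (405 nm excitation, 460/530 nm emission).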
# [19] = target: Vitamin D3 receptor (Homo sapiens) (UniProt P11473); test: qHTS assay for small molecule agonists of vitamin D receptor signaling (AID 588543; calls by dose curve); conditions: HEK293T VDR-UAS-bla, beta-lactamase ratio, 16 h; series mostly up to 76.8 µM
# Chain of Vitamin D3 receptor (Homo sapiens) (P11473 whole entry, looked up): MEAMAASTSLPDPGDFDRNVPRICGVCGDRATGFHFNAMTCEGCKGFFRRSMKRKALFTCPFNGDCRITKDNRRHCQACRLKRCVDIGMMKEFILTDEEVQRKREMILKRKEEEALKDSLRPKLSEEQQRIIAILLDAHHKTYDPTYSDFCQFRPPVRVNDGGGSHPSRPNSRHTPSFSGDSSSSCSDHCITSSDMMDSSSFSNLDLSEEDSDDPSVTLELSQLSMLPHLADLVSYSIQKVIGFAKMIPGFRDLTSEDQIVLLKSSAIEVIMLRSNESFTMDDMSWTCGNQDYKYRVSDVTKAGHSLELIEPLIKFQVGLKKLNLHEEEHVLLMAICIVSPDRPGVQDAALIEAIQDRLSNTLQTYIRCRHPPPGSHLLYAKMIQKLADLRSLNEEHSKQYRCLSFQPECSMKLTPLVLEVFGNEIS
# In short: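 Agonist-mode beta-lactamase reporter: HEK293T VDR-UAS-bla cells in charcoal-stripped 2% FBS, compound series 16 h 37 C, CCF4 2 h RT. EC50 from Hill fit, scaled against DMSO and 50 nM calcitriol control.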
# [20] = qHTS assay for small molecule agonists of the antioxidant response element (ARE) signaling pathway (AID 651741; active = well fitted activation curve with a large enough effect in the signal ratio; the % refers to the signal ratio; also: potency is read from the fitted curve at half-maximal effect); conditions: HepG2 ARE-bla reporter, beta-lactamase FRET ratio, 16 h; series mostly up to 96 µM
# In short: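 ARE-bla HepG2 cells (beta-lactamase reporter under ARE control) were plated at 2,000 cells/well, preincubated 5 h at 37 C/5% CO2, then treated with DMSO-dissolved compounds for 16 h at 37 C; LiveBLAzer B/G FRET substrate added, fluorescence read after 2 h at room temperature.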
Structure (SMILES),Potency [1],Potency [2],Potency [3],Potency [4],caspase-3 activation [5],Potency [6],outcome [7],Potency [8],activation [9],activation [10],Potency [11],Potency [12],Potency [13],outcome [14],Potency [15],Potency [16],Potency [17],outcome [18],Potency [19],Potency [20]
C[Si](C)(C)Cl,> 92 µM,> 92 µM,inactive,inactive,1.84%,inactive,inactive,inactive,-2.87%,1.18%,inactive,inactive,inactive,inactive,,,,,,
C=CC1CO1 (stereo not drawn),> 92 µM,> 92 µM,,inactive,,,,inactive,-3.74%,0.488%,inactive,inactive,inactive,inactive,inactive,inactive,inactive,inactive,inactive,inactive
CCCCCCCCC1CO1 (stereo not drawn),> 92 µM,> 92 µM,inactive,,,inactive,,inactive,-2.83%,,inactive,inactive,inactive,inactive,inactive,,inactive,inactive,inactive,
CCCCOC(=O)COc1ccc(Cl)cc1Cl,> 92 µM,> 92 µM,,inactive,-0.377%,inactive,,,-0.84% and -2.7%,1.36% and -1.12%,inactive,inactive,inactive,inactive,inactive,,inactive,inactive,inactive,inactive
Brc1ccc(-c2ccccc2)cc1,> 92 µM,> 92 µM,inactive,inactive,-0.717%,inactive,,,-2.65%,2.79%,inactive,inactive,inactive,inactive,inactive,,,,inactive,inactive
Oc1ccc(O)c2c(O)cccc12,30 µM (active),,,,,,inactive,inactive,-2.36%,,,66.8 µM (active),,inactive,inactive,,,,inactive,42.2 µM (active)
CCc1ccc(C(c2ccc(CC)cc2)C(Cl)Cl)cc1,> 92 µM,> 92 µM,inactive,inactive,1.15%,inactive,inactive,,-0.867%,,inactive,,,,,inactive,inactive,,inactive,66.8 µM (active)
CC(=O)OC(C(=O)c1ccccc1)c1ccccc1 (stereo not drawn),> 92 µM,> 92 µM,inactive,inactive,,inactive,inactive,inactive,-2.72%,0.305%,inactive,,inactive,inactive,inactive,,inactive,inactive,,
C=CC(=O)CC,,> 92 µM,inactive,inactive,,inactive,,inactive,-1.3%,,inactive,inactive,,,,,,inactive,inactive,
Nc1ccc(N=Nc2ccccc2)c(N)c1,> 92 µM,> 92 µM,inactive,inactive,,12.6 µM (active),inactive,,-4.52%,-1.7%,,inactive,inactive,,inactive,inactive,inactive,inactive,,42.2 µM (active)
Nc1ccc2c(c1)C(=O)c1ccccc1C2=O,49.6 µM,> 92 µM,,inactive,-8.84%,2.51 µM (active),inactive,inactive,2.17% and 5.16%,1.2% and -1.21%,,inactive,inactive,,,,inactive,inactive,,10.6 µM (active) and 48.6 µM (active)
Cc1cc(=O)oc2cc(O)cc(O)c12,> 92 µM,> 92 µM,inactive,,,6.31 µM (active),inactive,inactive,10.2%,,7.5 µM (active),inactive,inactive,inactive,inactive,inactive,inactive,inactive,,13.3 µM (active)
c1c[nH]cn1,> 92 µM,> 92 µM,inactive,inactive,,inactive,inactive,inactive,-1.43%,0.0227%,inactive,,inactive,inactive,inactive,,inactive,inactive,inactive,inactive
O=c1[nH]ncc2ccccc12,> 92 µM,> 92 µM,inactive,,,inactive,inactive,inactive,-2.08%,0.114%,inactive,inactive,inactive,inactive,inactive,inactive,,inactive,inactive,inactive
Nc1ccc(-c2ccc(N)c(O)c2)cc1O,32.3 µM (active),,,,0.00867%,,inactive,inactive,2.61%,,,inactive,inactive,inactive,inactive,,,,inactive,
O=[N+]([O-])c1ccccc1Nc1ccccc1,> 92 µM,> 92 µM,,,,,inactive,35.5 µM (active),-4.76%,,inactive,,inactive,inactive,,inactive,inactive,inactive,inactive,
